The text below walks through data of paper PMC12136788.

Whole data set: some 24,000 sequences, median “enrichment r” near 0.99, cut for the highest 2% near 3.7. Only a selection was taken, and the highest values are over-represented in it overall.

T1: UNK ZnF1-3 (human, UniProt Q9C0B0 31-174)
T1 sequence: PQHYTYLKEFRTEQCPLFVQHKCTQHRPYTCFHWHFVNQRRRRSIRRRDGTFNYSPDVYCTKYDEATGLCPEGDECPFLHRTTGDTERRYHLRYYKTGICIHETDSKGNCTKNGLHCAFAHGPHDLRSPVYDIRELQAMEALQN

B1: 80013064_80013876_841_CDS_ENSG00000169727_ENST00000578552|human|control|control (ssRNA)
RNA: GGGAGUUCUACAGUCCGACGAUCCUCAGGGAAGUCACAGUGAUCAAAGGAAGCCAGCAGGAGGCACUUGGCAGCCUGCUUGUACUUCCUGGCGGCCAGCUCUGCCAAGCCUGCGGCACACUUGAGCUUGGUGAGGAUGGCCUGCAACAGAGGAUUGAGCAUCA
B2: chrX:40988281:40988282:+_ENSG00000124486_ENST00000378308|hu_hu|FALSE|FALSE (ssRNA)
RNA: GGGAGUUCUACAGUCCGACGAUCUUCAAGCUGUGGUGGGGCAUCACCUUGACCUUGCUCAUCUGGGGGAGUUGCCGGGGAAUUUUCAUUGGAAGAAUCAGGCGAUGAAGUCUGAUUCUGUUGGAGGGGGGGCUGAGACUGUCCCAACAGAGGAUUGAGCAUCA
B3: 5790880_5791000_6181_CDS_ENSG00000108021_ENST00000328090|human|control|control (ssRNA)
RNA: GGGAGUUCUACAGUCCGACGAUCGAAGUUCAACGACGACUCAUAGCCAUCUGUGGGAACAUCUUUUUUCCUGGUGUAACUACCUCUUAAAGUAUAAGAAUCCUCCAAAUCCAGUCUGGGAUUUCUACAAUCACCAAGCAGGUCCAACAGAGGAUUGAGCAUCA
B4: chr12:133780691:133780692:+_ENSG00000090612_ENST00000541009|hu_hu|motif|central (ssRNA)
RNA: GGGAGUUCUACAGUCCGACGAUCUCAUAUGGUUUUUCACCUGAAUGAGUUCUCAUGUGUAUAAUUAGGUAUGACUUGCUGCGGAAAGCUUUCCCACAUUCACUGCACCCAUAAGGCUUUUCCCCUGCAUGAGUUCGCUGAUGUCAACAGAGGAUUGAGCAUCA
B5: 5036412_5036532_457_CDS_ENSMUSG00000022536_ENSMUST00000115844|mouse|control|control (ssRNA)
RNA: GGGAGUUCUACAGUCCGACGAUCGCCUGAAGUCACCCUCUUCUUUCCUUCUCCCAUGUUCUUCUUCACCUUCCCUUCAGACAGGCUAAGCUUGCGUUUCUCAUCACCUGAGUUUGGCCUACUUCUCUCCUCACUGGAAUUACGCAACAGAGGAUUGAGCAUCA
B6: chr5:37680062:37680063:+_ENSMUSG00000029121_ENSMUST00000031004|mus_hu|mus_mus_mus_hu_False|58_98 (ssRNA)
RNA: GGGAGUUCUACAGUCCGACGAUCUUUGGGUGUAGCUGGCACCUCGUACACAGGACCGUCAUACAUGCCCCUGGAAACACUAUGCAAUCCAAAAACCUUAUUCCUGAUUUUGACGCGCUGGUACAGGUGCUCCGGGAACGCCUUCAACAGAGGAUUGAGCAUCA

This assay concerns the target T1, UNK ZnF1-3. Put plainly: nsRBNS (natural sequence RNA bind-n-seq); RBNS binding buffer (assumed for nsRBNS): 25 mM Tris pH 7.5, 150 mM KCl, 3 mM MgCl2, 0.01% Triton X-100, 500 ug/ml BSA, 20 U/ml SUPERase-In, 4 C; UNK is unkempt and MSI1 is Musashi-1; names of the RNAs are library labels; protein concentration not given here; high values mean tight binding.
Molecule B1 gave a binding signal of 0.285 enrichment R.

B2 registered a binding signal of 1.24 enrichment R.

Molecule B3 yielded a binding signal of 1.18 enrichment R.

On to B4, for which the binding signal amounted to 0.705 enrichment R.

For B5, the binding signal stood at 0.512 enrichment R.

Consider B6, for which the binding signal is 0.673 enrichment R.
